# Measurements as given in paper PMC5540273 (PLoS ONE, 2017).
# Assays:
# Details in all cases: concentration: 1 μM, replicates: in singlicate; n = 1
# MARK4 = test system: MARK4
# MAST1 = test system: MAST1
# MEK1 = test system: T1, MEK1
# T1 construct: gene MAP2K1
# MEK2 = test system: T2, MEK2
# T2 construct: gene MAP2K2
# MEK3 = test system: T3, MEK3
# T3 construct: gene MAP2K3
# MEK4 = test system: T4, MEK4
# T4 construct: gene MAP2K4
# MEK5 = test system: T5, MEK5
# T5 construct: gene MAP2K5
# MEK6 = test system: T6, MEK6
# T6 construct: gene MAP2K6
# MELK = test system: MELK
# MERTK = test system: MERTK
# 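Further: KINOMEscan kinase panel screen.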
Compound,%Inh (MARK4),%Inh (MAST1),%Inh (MEK1),%Inh (MEK2),%Inh (MEK3),%Inh (MEK4),%Inh (MEK5),%Inh (MEK6),%Inh (MELK),%Inh (MERTK)
CCS(=O)(=O)c1ccc(OC)c(Nc2ncc(-c3ccc(F)cc3)o2)c1.Cl [GW591947],0%,0%,0%,0%,0%,6%,18%,0%,0%,28%
CCC(=O)c1c(-c2ccccc2)c2cc(Cl)ccc2c(=O)n1Cc1cc(S(C)(=O)=O)n(CCC(C)(C)O)n1,0%,0%,11%,19%,23%,40%,0%,8%,16%,13%
CCCC(=O)Nc1n[nH]c2ncc(-c3cccc4ccccc34)cc12 [SB-642057],0%,0%,4%,8%,0%,0%,12%,0%,33%,0%
COc1cc2ncn(-c3cc(OCc4ccncc4Br)c(C(N)=O)s3)c2cc1OC [GW854278],39%,3%,0%,13%,0%,16%,98.8%,0%,17%,11%
COc1cc2nccc(Nc3ccc(OCc4ccc(NC(C)=O)cc4)cc3)c2cc1OC.Cl [GW440135],8%,0%,19%,0%,14%,2%,99.6%,0%,0%,40%
CCc1ccc(-c2ccc3c(c2)-c2nn(C)cc2S(=O)(=O)N3C)cc1,16%,0%,53%,18%,17%,0%,27%,0%,0%,0%
COc1ccc(Nc2nccc(N3CCC(NS(=O)(=O)c4ccc(NC(C)=O)cc4)C3)n2)cc1 (centres unmarked) [GSK1379729],0%,0%,0%,10%,12%,5%,36%,0%,17%,25%
CCS(=O)c1ccc(-c2coc3ccc(-c4nnc(C)o4)cc23)cc1 (centres unmarked),0%,53%,0%,8%,6%,23%,22%,0%,0%,0%
CN1C(=O)C(Nc2cc(Cl)c(O)c(Cl)c2)=C(c2ccc(Cl)cc2)C1=O [SB-404321],0%,41%,0%,0%,29%,0%,25%,0%,0%,30%
Cc1nnc(-c2ccc(C)c(-c3ccc(C(=O)O)cc3)c2)o1 [GW608005],21%,0%,0%,0%,0%,14%,0%,0%,0%,25%
Cc1cccc(-c2nc(Nc3ccc4c(cnn4C)c3)c3ccccc3n2)n1 [GW876731],8%,100%,0%,0%,0%,0%,0%,5%,0%,0%
O=C(Nc1n[nH]c2nc(-c3ccccc3)c(Cl)cc12)C1CC1 [SB-734909],25%,12%,11%,0%,45%,24%,50%,0%,0%,0%
CN1C(=O)C(Nc2ccccc2)=C(c2ccccc2)C1=O [SB-300079],12%,100%,19%,34%,25%,18%,41%,0%,0%,0%
Cc1cccc(-c2cc(-c3c[nH]nc3-c3ccccn3)ccn2)c1 [GW679395],0%,0%,0%,0%,0%,36%,27%,0%,0%,12%
COC(=O)c1c(-c2ccccc2)c2cc(C)ccc2c(=O)n1Cc1ccccc1,0%,0%,0%,0%,0%,0%,0%,10%,0%,0%
COc1cc(Nc2nccc(N3CCC(NC(=O)C(C)c4ccc(Cl)cc4)C3)n2)cc(OC)c1OC (centres unmarked) [GSK1379757],11%,0%,0%,0%,0%,5%,59%,0%,6%,0%
COc1cc(OC)cc(-c2cc3cnc(N)nc3nc2NC(=O)NC(C)(C)C)c1,0%,0%,0%,0%,0%,0%,0%,0%,0%,0%
CCC(=O)c1c(-c2ccccc2)c2cc(Cl)ccc2c(=O)n1Cc1cc(S(C)(=O)=O)n(CC(F)F)n1,0%,0%,1%,12%,0%,18%,0%,0%,0%,0%

Compound,%Inh (MARK4),%Inh (MAST1),%Inh (MEK1),%Inh (MEK2),%Inh (MEK3),%Inh (MEK4),%Inh (MEK5),%Inh (MEK6),%Inh (MELK),%Inh (MERTK)
Cc1cc(Nc2nc(-c3cccc(C)n3)nc3ccccc23)ccn1 [GW872411],27%,0%,2%,9%,12%,0%,4%,0%,0%,25%
CCn1c(-c2ccoc2)nc2cnccc21 [SB-733887],0%,9%,18%,0%,5%,14%,38%,0%,22%,5%
Cc1ccccc1COc1cc(-n2cnc3cc(Cl)ccc32)sc1C(N)=O [GW813349],8%,0%,6%,14%,19%,0%,59%,0%,33%,16%
Nc1nccc2scc(-c3ccc4c(c3)CCN4C(=O)Cc3ccccc3)c12 [GSK2576924],0%,0%,2%,7%,0%,5%,93.2%,6%,16%,22%
COc1cccc(-n2cnc3c(N)ncnc32)c1 [SKF-97416],0%,59%,12%,12%,43%,36%,80%,18%,0%,0%
CC(C)(C)c1ccc(C(=O)Nc2cn3cc(-c4ccccc4)ccc3n2)cc1,0%,0%,0%,45%,25%,0%,75%,0%,0%,0%
Cc1c(Cn2c(C)nn3c(=O)cc(N4CCO[C@H](C)C4)nc23)cccc1C(F)(F)F [GSK2373690],0%,0%,0%,0%,0%,12%,1%,0%,0%,14%
O=c1cc(N2CCOCC2)nc2n(Cc3ccc(F)c(Cl)c3)ccn12 [GSK2297099],0%,0%,0%,0%,0%,5%,1%,14%,0%,0%
COC(=O)c1c(-c2ccccc2)c2cc(Br)ccc2c(=O)n1Cc1ccc(NC(=O)CCC(=O)O)cc1,4%,29%,0%,3%,11%,10%,10%,21%,7%,3%
FC(F)(F)c1ccc(-c2ncn(CCCN3CCOCC3)c2-c2ccncc2)cc1 [SB-217780],20%,23%,0%,0%,27%,3%,33%,0%,2%,0%
Nc1n[nH]c2nnc(-c3ccccc3)c(-c3ccccc3)c12 [GW554060],0%,9%,0%,0%,5%,14%,30%,0%,18%,0%
Fc1cccc(CSc2nnc(-c3ccc4c(c3)CCO4)o2)c1,0%,0%,3%,5%,6%,5%,14%,0%,0%,2%
CCC(=O)c1c(-c2ccccc2)c2cc(Cl)ccc2c(=O)n1Cc1cc(S(C)(=O)=O)n(CC(N)=O)n1,5%,0%,1%,40%,0%,0%,15%,0%,0%,0%
Cc1ccc(-c2ccc3c(ccc4sc5c(c43)NC[C@@H](C)N=C5N(C)C)n2)cn1,0%,0%,0%,0%,0%,0%,0%,2%,0%,0%
O=C(Nc1ccc2c(c1)OCO2)NC1CCN(c2ccnc(NCc3ccc(F)cc3)n2)CC1 [GSK1379859],20%,0%,0%,0%,6%,0%,8%,0%,100%,26%
Nc1n[nH]c2ncc(-c3ccccc3)cc12 [SB-517081],0%,0%,0%,1%,0%,0%,85%,4%,0%,0%
Cn1c(=O)c(F)c(Nc2ccc(I)cc2F)c2c(=O)n(OC[C@H](O)CO)cnc21,33%,37%,99.6%,99.1%,0%,0%,0%,0%,13%,5%
